Data: PubChem BioAssay AID652016 (National Center for Advancing Translational Sciences (NCATS), 2013)
Results filed as inconclusive are left out. Where a call stands in place of a potency, no number is given. Active and inactive are the calls of the source. Calls come from the whole dose curve; as a rule, active = well fitted inhibition curve with a large enough effect; inconclusive = small, poorly fitted or top-dose-only effect; inactive = flat fitted curve, though single readings scatter.

Each compound was assayed against Luciferin 4-monooxygenase (Photinus pyralis) (UniProt P08659) (assay: qHTS Assay for Inhibitors of Firefly Luciferase from the GSK Published Protein Kinase Inhibitor Set). Conditions: purified firefly luciferase, luminescence inhibition; series mostly up to 57.5 µM.
Chain of Luciferin 4-monooxygenase (Photinus pyralis) (P08659 whole entry, looked up): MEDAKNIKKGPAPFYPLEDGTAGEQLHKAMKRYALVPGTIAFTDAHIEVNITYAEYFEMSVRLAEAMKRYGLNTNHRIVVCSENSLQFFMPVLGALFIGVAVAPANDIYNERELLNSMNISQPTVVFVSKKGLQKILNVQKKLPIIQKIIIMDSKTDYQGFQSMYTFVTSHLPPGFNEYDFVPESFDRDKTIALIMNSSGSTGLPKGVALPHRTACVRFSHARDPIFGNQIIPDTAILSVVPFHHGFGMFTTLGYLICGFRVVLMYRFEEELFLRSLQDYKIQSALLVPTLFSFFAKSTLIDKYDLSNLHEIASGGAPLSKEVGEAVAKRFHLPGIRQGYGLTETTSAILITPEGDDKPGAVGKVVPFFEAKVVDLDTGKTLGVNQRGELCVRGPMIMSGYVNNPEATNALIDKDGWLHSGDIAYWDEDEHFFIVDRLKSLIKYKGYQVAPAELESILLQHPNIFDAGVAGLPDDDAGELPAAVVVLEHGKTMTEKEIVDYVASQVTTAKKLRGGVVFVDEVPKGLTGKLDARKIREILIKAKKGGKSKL
Description: FLuc (firefly luciferase) is the prototypical bioluminescent reporter gene from Photinus pyralis.[1] The enzyme catalyzes the oxidation luciferin via luciferin-AMP to produce light. FLuc is used in cell-based reporter gene-based assays for screening small molecule chemical libraries. However, small molecule luciferase inhibitors present in most large chemical libraries are often enriched in the output of high throughput screens using this reporter sometimes complicating interpretation and candidate selection.
RLuc is a bioluminescent reporter gene luciferase from Renilla reniformis, also known as the sea pansy. RLuc uses the luciferin substrate coelenterazine. RLuc is often used in combination with the nonhomologous luciferase FLuc (firefly luciferease) as a trasfection or pathway normalization control. Recently, non-homologous reporters have been described for high throughput screening 'coincidence' reporter gene strategies.
1. Fan F, Wood KV (2007) Bioluminescent assays for high-throughput screening. Assay Drug Dev Technol 5: 127-136.
2. Thorne N, Inglese J, Auld DS (2010) Illuminating insights into firefly luciferase and other bioluminescent reporters used in chemical biology. Chem Biol 17: 646-657.
3. […] Chem Biol 19: 1060-1072.
4. Michelini E, Cevenini L, Mezzanotte L, Coppa A, Roda A (2010) Cell-based assays: fuelling drug discovery. Anal Bioanal Chem 398: 227-238.
5. Cheng KC, Inglese J (2012) A coincidence reporter-gene system for high-throughput screening. Nat Methods 9: 937.
Biochemical firefly luciferase enzyme assay
NCGC Assay Protocol Summary:
Reagents: 50mM Tris acetate, pH 7.5; 10mM Mg acetate; 10uM D-luciferin (Sigma #L9504); 10uM ATP; 0.01% Tween-20; 0.05% BSA; 10nM P. pyralis luciferase (Sigma #L9506)
Control compounds used were two known firefly luciferase inhibitors (compounds (2) and (5) in Auld et al., 2010), and DMSO.
Three microliters containing firefly luciferase substrates in buffer (final concentrations: 50mM Tris acetate, pH 7.5, 10mM Mg acetate, 0.01% Tween-20, 0.05% BSA, 10uM D-luciferin, and 10uM ATP) are dispensed into each well of a Greiner white, solid-bottom 1536-well format plate using a flying reagent dispenser (FRD). These assay plates were then treated with 23nL of compound or DMSO using a Kalypsys pin tool, which allows for delivery of a 7-point interplate titration of each compound to the assay plates (quantitative HTS), with final compound concentrations ranging from approximately 60uM to 300pM. One microliter of firefly luciferase in 50mM Tris-acetate buffer was then delivered by FRD to each well for a final enzyme concentration of 10nM. Luciferase activity was then measured using an Envision plate reader (PerkinElmer), with an average incubation time of 5 min.
Potency is the fitted concentration of half-maximal effect.

Row | Structure (SMILES) | Potency
1 | Nc1nc(-c2ccccn2)c(-c2ccc3ncccc3n2)s1 | 32.6 µM (active)
2 | COC(=O)Nc1nc2ccc(Oc3ccc(NC(=O)Nc4cccc(Br)c4)cc3)cc2[nH]1 | inactive
3 | CC(=O)NCc1cccc(C#Cc2cncnc2Nc2ccc(OCc3cccc(F)c3)c(Cl)c2)c1 | inactive
4 | COC(=O)Nc1nc2ccc(Oc3ccc(NC(=O)Nc4cccc(C(=O)O)c4)cc3)cc2[nH]1 | 0.116 µM (active)
5 | COc1cc(N2CCN(C(C)C)CC2)ccc1Nc1nc(Nc2cccc(F)c2C(=O)O)c2cc[nH]c2n1 | inactive
6 | COC(=O)Nc1nc2ccc(Sc3ccc(NC(=O)Nc4cc(C(F)(F)F)ccc4F)cc3)cc2[nH]1 | inactive
7 | CCN1CCC(C(=O)Nc2n[nH]c3nnc(-c4cccc(F)c4F)cc23)CC1 | inactive
8 | CNC(=O)c1sc(-n2cnc3cc(OC)c(OC)cc32)cc1OCc1ccccc1C(F)(F)F | inactive
9 | O=C1NC(=O)C(c2ccccc2Cl)=C1Nc1cccc(O)c1 | inactive
10 | CCCN1CCC(c2ccc(Nc3nc(Nc4cc(F)ccc4C(N)=O)c4cc[nH]c4n3)c(OC)c2)CC1 | inactive
11 | Cc1cc(Cl)cc2c(N=Nc3ccc(S(N)(=O)=O)cc3)c(O)[nH]c12 | inactive
12 | COc1cc(C)c(NC(=O)CN(C)C)cc1Nc1nc(Nc2cccc(F)c2C(N)=O)c2cc[nH]c2n1 | inactive
13 | COc1cc(Nc2ncc3c(C)nc(-c4cccc(C(F)(F)F)c4)n3n2)cc(OC)c1OC | inactive
14 | COc1ccc(COc2ccc(Cc3cnc(N)nc3N)cc2OC)cc1 | inactive
15 | CCS(=O)(=O)c1ccc(OC)c(Nc2ncc(-c3ccccc3Cl)o2)c1 | inactive
16 | COc1cccc(-n2ncc3c(NN=Cc4ccc(C)cc4)ncnc32)c1 | inactive
17 | CS(=O)(=O)CCNCc1ccc(-c2ccc3ncnc(Nc4ccc(OCc5cccc(F)c5)c(C(F)(F)F)c4)c3c2)o1 | inactive
18 | CS(=O)(=O)CCNCc1nc(-c2ccc3ncnc(Nc4ccc(F)c(Cl)c4)c3c2)cs1 | inactive
19 | Cc1cc(O)cc(C)c1C=Cc1cncc(C(=O)N(C)C)c1 | inactive
20 | COc1cccc(-c2c[nH]c3c(NN=Cc4ccncc4)ncnc23)c1 | 5.8 µM (active)

Row | Structure (SMILES) | Potency
21 | CS(=O)(=O)CCNCc1cc(-c2cc3c(Nc4ccc(OCc5cccc(F)c5)c(Cl)c4)ncnc3s2)cs1 | inactive
22 | CS(=O)(=O)CCNCc1ccc(-c2ccc3ncnc(Nc4ccc(OCc5ccccc5)c(C(F)(F)F)c4)c3c2)o1 | inactive
23 | NS(=O)(=O)c1ccc(N=Nc2c(O)[nH]c3ccc(C(=O)NCCCn4ccnc4)cc23)cc1 | inactive
24 | Cc1ccc(C(=O)NC(C)C)cc1-c1ccc(C(=O)NCC2CC2)cc1 | inactive
25 | CCn1c(-c2nonc2N)nc2cnc(Oc3cccc(NC(=O)c4ccc(N(C)C)cc4)c3)cc21 | 1.03 µM (active)
26 | CCCN1CCCC(c2ccc(Nc3nc(Nc4cc(F)ccc4C(N)=O)c4cc[nH]c4n3)c(OC)c2)C1 (stereo not given) | inactive
27 | NS(=O)(=O)c1ccc(N=Nc2c(O)[nH]c3ccc(-c4cnco4)cc23)cc1 | inactive
28 | CN1CCC(n2cnc(-c3ccc(F)cc3)c2-c2ccnc(N)n2)CC1 | inactive
29 | COc1cc2c(cc1Nc1nc(Nc3cccc(F)c3C(N)=O)c3cc[nH]c3n1)N(C(=O)CN1CCN(C(C)C)CC1)CC2 | inactive
30 | O=C(Nc1n[nH]c2nc(-c3ccco3)ccc12)C1CC1 | inactive
31 | COc1ccc2ncnc(Nc3ccc(OCc4ccccc4)cc3)c2c1 | inactive
32 | COc1ccc(-c2coc3ncnc(N)c23)cc1 | inactive
33 | Fc1cccc(COc2ccc(Nc3ncnc4cc(-c5ccc[nH]5)sc34)cc2Cl)c1 | inactive
34 | c1ccc(-c2[nH]ncc2-c2ccnc(-c3ccc(OCCn4ccnc4)cc3)c2)nc1 | inactive
35 | CNC(=O)c1cncc(C=Cc2ccccc2C)c1 | inactive
36 | CS(=O)(=O)CCN(CC#N)Cc1ccc(-c2ccc3ncnc(Nc4ccc(OCc5cccc(F)c5)c(Cl)c4)c3c2)o1 | inactive
37 | CCn1c(-c2nonc2N)nc2cncc(C(=O)N3CCNCC3)c21 | inactive
38 | CS(=O)(=O)CCNCc1ccc(-c2ccc3ncnc(Nc4ccc(OCc5cccc(C(F)(F)F)c5)cc4)c3c2)o1 | inactive
39 | CNC(=O)c1ncccc1Nc1nc(Nc2cc3c(cc2OC)CCCN3C(=O)CN(C)C)nc2[nH]ccc12 | inactive
40 | COC(=O)Nc1nc2ccc(S(=O)(=O)c3ccc(NC(=O)Nc4cc(C(F)(F)F)ccc4F)cc3)cc2[nH]1 | inactive
